FLuc inh – inhibitors of firefly (Photinus pyralis) luciferase | P08659 | purified P. pyralis luciferase, luminescence, biochemical | Potency, µM (top dose mostly 115 µM), usual class: inhibitors | 76,000 tested, 2.5% active; further: nearly all actives have a fitted effect of over 65% in size
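Purified P. pyralis luciferase (10nM final) in 50mM Tris acetate pH 7.5, 10mM Mg acetate, 0.01% Tween-20, 0.05% BSA with 10uM D-luciferin and 10uM ATP. Compounds titrated qHTS. Luminescence imaged on CCD.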
3T3 cytotox – NIH 3T3 cell cytotoxicity | NIH 3T3 viability, CellTiter-Glo ATP luminescence, 48-72 h | Potency, µM (top dose mostly 96.7 µM), for inactives: at the top dose activity change, negative = cytotoxicity, most hits filed as inhibitors | 94,000 tested, 4.3% active; further: nearly all actives have a fitted effect of over 55% in size
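Viability of NIH 3T3 cells after 48 or 72 hr compound treatment at 37 °C was assessed by CellTiter-Glo, with luminescence imaged following a 10 min room-temperature step.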
hNpr1 antagonist – human Npr1 receptor antagonism; 76,000 tested, 1.6% active; AID 1347048; HEK293 hNpr1 GloSensor cGMP, ANP-stimulated luminescence; Potency, µM (titrated, usually from 46.3 µM), for inactives: at the highest dose activity change, negative = inhibition, actives largely listed as inhibitors; P16066; calls by dose curve; further: nearly all actives have a fitted effect of over 60% in size
Target sequence (P16066 whole entry, looked up): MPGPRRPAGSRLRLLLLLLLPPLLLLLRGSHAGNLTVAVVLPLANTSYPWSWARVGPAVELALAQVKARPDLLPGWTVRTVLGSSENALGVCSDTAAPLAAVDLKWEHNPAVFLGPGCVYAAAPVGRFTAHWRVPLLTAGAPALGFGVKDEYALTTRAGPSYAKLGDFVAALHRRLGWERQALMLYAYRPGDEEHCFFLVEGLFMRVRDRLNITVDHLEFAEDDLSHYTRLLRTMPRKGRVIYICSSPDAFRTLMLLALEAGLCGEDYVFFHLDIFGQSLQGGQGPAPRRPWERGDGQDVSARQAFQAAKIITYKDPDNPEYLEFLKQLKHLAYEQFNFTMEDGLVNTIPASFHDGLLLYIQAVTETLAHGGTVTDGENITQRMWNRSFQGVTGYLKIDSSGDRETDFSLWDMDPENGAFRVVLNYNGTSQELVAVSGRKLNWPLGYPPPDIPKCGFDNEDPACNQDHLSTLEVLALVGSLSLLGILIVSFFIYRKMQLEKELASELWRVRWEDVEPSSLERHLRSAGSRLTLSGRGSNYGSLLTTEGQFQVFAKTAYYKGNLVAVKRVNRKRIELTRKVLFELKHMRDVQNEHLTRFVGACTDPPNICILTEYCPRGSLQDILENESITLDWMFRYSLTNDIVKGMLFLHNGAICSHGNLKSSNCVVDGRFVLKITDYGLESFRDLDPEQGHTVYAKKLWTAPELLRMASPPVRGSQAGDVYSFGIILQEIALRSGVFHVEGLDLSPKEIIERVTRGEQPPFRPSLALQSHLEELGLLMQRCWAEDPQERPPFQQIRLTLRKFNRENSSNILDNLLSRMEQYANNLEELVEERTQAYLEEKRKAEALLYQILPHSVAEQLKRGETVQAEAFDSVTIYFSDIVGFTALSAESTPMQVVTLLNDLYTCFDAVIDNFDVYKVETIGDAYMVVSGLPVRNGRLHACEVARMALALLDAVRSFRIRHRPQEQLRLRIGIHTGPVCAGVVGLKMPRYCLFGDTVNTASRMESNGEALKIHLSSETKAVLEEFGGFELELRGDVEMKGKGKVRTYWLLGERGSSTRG
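Compound pre-incubated 30 min at room temperature on GloSensor-loaded HEK293 cells stably carrying hNpr1 and the pGS-40F cGMP biosensor. Stimulation uses hNppA at 0.1 nM final; luminescence is taken at baseline and 20 min post-agonist.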
HEK293 tox – kills HEK 293 cells; HEK 293 viability, ATP luminescence (CellTiter-Glo), 48-72 h; Potency, µM (series often up to 115 µM), without a hit: at the highest dose activity change, negative = cytotoxicity, usual class: inhibitors; 94,000 tested, 6.6% active; further: nearly all actives have a fitted effect of over 60% in size
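Viability of HEK 293 cells, plated at 250 cells/well, was judged by cellular ATP after compound treatment for 48 or 72 hr. Luminescence was imaged 10 min after CellTiter-Glo addition at room temperature.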
Numbers without * were called inactive; i = inactive; ? = inconclusive; . = not tested or not shown; [ ] = another dose, or the depositor's remark. An excerpt weighted towards active compounds, which were near 11% of everything screened. Unless noted, the call rests on the fitted dose curve; in most records, active means well fitted curve in the direction sought with a large enough effect; inconclusive means small, poorly fitted or top-dose-only effect, or another doubt; inactive means no such curve, though single readings can be large; an effect the other way counts as inactive or inconclusive. On the % scale 0 is the no-effect control and ±100 the full control effect; potency means the concentration at half of the fitted maximal effect.

SMILES	FLuc inh	3T3 cytotox	hNpr1 antagonist	HEK293 tox
COc1cccc(NC(=O)c2ccc3c(c2)N(C)C2CCCCN2C3=O)c1 (stereo not drawn)	?	?	0.0%	?
COc1ccccc1-c1cnc2n[nH]c(-c3sccc3C)c2n1	i	?	-19.3%[70.6 µM]	89.1µM*
O=C(C1COc2ccccc2C1)N1CCC(n2c(=O)[nH]c3ccccc32)CC1 (stereo not drawn)	i	?	?	22.4µM*
CN1CCN(C(=O)c2cn3cc(-c4ccc(F)cc4)sc3n2)CC1	.	79.4µM*	.	?
COC1CCC12CCN(C(=O)c1ccsc1)CC2 (stereo not drawn)	i	2.1%	4.2%	i
O=C(COc1ccc(F)cc1)N1CCCC(Cc2noc(-c3ccccn3)n2)C1 (stereo not drawn)	i	-18.2%	9.0%	-27.6%
Cn1nc(-c2cccc(F)c2)c(N2CCCCC2)c1NC(=O)Nc1ccccc1	.	28.2µM*	.	?
O=C(NCCCc1ccccc1)c1n[nH]c2c1CN(C(=O)c1ccccc1F)CC2	i	35.5µM*	-16.9%	?
CC1(C)CN(Cc2cn(Cc3ccccc3)nc2-c2cc3ccccc3o2)CCO1	i	?	-2.7%	?
O=C(c1cccc(F)c1)N1CCCC(Cc2noc(-c3ccccc3)n2)C1 (stereo not drawn)	i	31.6µM*	-9.0%	?
CN(C)CCNC(=O)c1nc2nc(-c3ccccc3)c(Nc3ccc(F)cc3)cc2n1C	i	?	2.2%[70.6 µM]	56.2µM*
CC1(C)[C@H](Cc2cc(CN3CCOCC3)on2)C[C@@H]1NC(=O)c1ccnc(Cl)c1	i	?	-14.9%[70.6 µM]	?
Cc1cc(-c2cc3c(n(Cc4cccnc4)c2=O)CCN(C(=O)CCc2ccccc2)C3)ccc1F	i	-10.6%	-0.6%	-2.6%
O=C1CC2(CCN(Cc3ccsc3)CC2)Oc2ccccc2N1c1ccccc1	i	?	-12.6%	?
O=C(c1ccc(F)c(F)c1)N1CCCN(c2cc(-c3ccc(F)cc3)[nH]n2)CC1	i	-5.0%	-14.5%	?
CS(=O)(=O)NCCc1ccc(CC2CCN(C(=O)CC3CCCC3)CC2)cc1	.	39.8µM*	.	?
CC(=O)Nc1cccc(C(=O)NCc2ccccc2-n2ccnc2C)c1	i	-18.5%	-1.7%	-24.7%
Cc1nc(CN2C[C@H](C(=O)NCc3cccc(F)c3)C[C@@H]2c2ccc(F)cc2)cs1	i	?	-1.6%[70.6 µM]	89.1µM*
CN(C(=O)Cc1cccc(Cl)c1)C1CCCc2ccccc21 (stereo not drawn)	i	?	6.1%[70.6 µM]	100µM*
COc1cccc(CN2C(=O)OC3(CCN(C(=O)c4cnccn4)CC3)C2(C)c2cccnc2)c1 (stereo not drawn)	i	?	-2.8%	i
CC1(c2ccccc2)N(Cc2ccccc2)C(=O)OC12CCN(Cc1cccnc1)CC2 (stereo not drawn)	i	100µM*	-11.7%[70.6 µM]	?
CCNC(=O)[C@@H]1CCCN1C1(C(=O)NC)CCOCC1	i	i	3.7%[70.6 µM]	i
COc1ccc(-c2cc(N3CCC(NC(=O)c4cccc(C#N)c4)C3)n[nH]2)cc1 (stereo not drawn)	i	?	-10.5%	35.5µM*
O=C(NCCCc1ccccc1)c1n[nH]c2c1CN(C(=O)c1c(F)cccc1F)CC2	i	?	0.0%	17.8µM*
COc1ccc2c(C)c(C(=O)N(C)Cc3csc(C(C)C)n3)oc2c1	i	?	1.4%	44.7µM*
SMILES	FLuc inh	3T3 cytotox	hNpr1 antagonist	HEK293 tox
COc1ccc(-c2noc(Nc3cc(OC)c(OC)c(OC)c3)n2)cc1OC	i	?	-27.8%	22.4µM*
O=C(Nc1cc(-c2cccnc2)nn1-c1ccccc1)c1ccccc1Cl	.	-23.7%	.	?
Cc1ccc(CN2CCCC(c3nn(-c4ccc(Cl)cc4)c(=O)[nH]3)C2)cc1 (stereo not drawn)	i	?	-26.0%	35.5µM*
Cc1ccc(-c2noc([C@@H]3C[C@@H](O)CN3C3CCN(C)CC3)n2)cc1F	i	?	5.5%[70.6 µM]	?
Cc1cc(C)cc(-c2ccc(CN3C4CCC3CN(C(=O)c3ccncc3)C4)cc2)c1	.	?	.	44.7µM*
CC(NC(=O)c1cccc2c1CCN2C(=O)Nc1ccc(F)cc1)c1ccccn1 (stereo not drawn)	0.794µM*	?	11.2µM*	?
CC(C)CNc1ccc2c(n1)C(C)(C(=O)NC(C)C)CN(Cc1ccccc1)C2 (stereo not drawn)	i	35.5µM*	?	63.1µM*
Cn1nccc1-c1nccc2c(=O)cc(N3CCOCC3)oc12	i	50.1µM*	-6.0%[70.6 µM]	?
Cc1cc(C)cc(N2CCN(c3cc(C4CC(O)C4)ncn3)CC2=O)c1 (stereo not drawn)	i	-20.1%	1.9%	-18.8%
